Results published in PubChem BioAssay AID1508600 (Functional Genomics Laboratory (NCATS/FGL), 2020).
In all, about 53,000 sequences went through this assay and about 3,700 (7%) were called active.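 The calls were made as follows: active = gene knockdowns whose robust z-score for IL-1 alpha signal is at least 2 or at most -2, so actives lie on both sides; inactive = the rest.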 Many of the other results were omitted from the sample, so actives are more common in it than they were.

test: Components of the Cytosolic LPS Sensing Pathway: Gene Identification via Genome-wide siRNA Screen; conditions: RAW264.7 macrophages, IL-1a HTRF, actives lie on both sides, screened at 100 nM (by protocol), cells primed 5 h with Pam3CSK4 first
From the text: Non-canonical inflammasome activation by cytosolic LPS is a critical component of the host response to Gram-negative bacterial infection, however we lack a comprehensive understanding of the cellular processes that control this pathway. Here we describe a genome-wide siRNA screen to identify genes regulating the mouse macrophage IL-1 alpha response to cytosolic LPS.
RAW264.7 cells were maintained in complete DMEM media, comprising DMEM with 4.5 g/L glucose, 10% FBS (Gemini Bio-Products, West Sacramento, CA), 2 mM Glutamine (Lonza) and 20 mM HEPES (Lonza), hereafter complete DMEM.
The RNAi screen was conducted in 384-well format using the Ambion Silencer Mouse Genome siRNA Library (#4391425), which consists of three unique, nonoverlapping, nonpooled siRNAs for each of 17,000 gene targets. siRNA reagents ([…]) were stamped into 384-well white flat-bottom microplates (Corning, 3570) using a Velocity11 VPrep liquid handling system (Agilent) integrated into a BioCel robotic platform (Agilent) in columns 1-22, leaving columns 23-24 empty for negative (Ambion, Negative control #1) and positive (mouse Casp4) controls, respectively. The median value of each plate's negative control column was used to normalize sample wells, and the positive control was used to assess transfection efficiency and assay performance.
Lipofectamine RNAiMAX Transfection Reagent ([…]; Invitrogen) was added in […] serum-free, antibiotic-free media to plate wells using a Thermo Scientific Matrix WellMate and Microplate Stacker. Plates were incubated for 45 min at room temperature to allow for the sufficient formation of siRNA-lipid complexes. Cells were seeded at a density of 1x10^4 cells per well in 20 microL media containing 20% (vol/vol) FBS without antibiotics. The final concentration of siRNA in each well was 100 nM. Cells were cultured for 48h at 37 degrees C in 5% CO2 before addition of […] of TLR ligand Pam3CSK4 for 5 hours. The medium was then removed, replaced with […] growth media and cell were transfected with […] of LipidA and TransIT-TKO (Mirus) for 24 hour. At the end of the LipidA treatment, […] of supernatant was transferred to a 384 Greiner Bio-one non-binding low volume plate and […] of IL-1a HTRF reagent (Cisbio, 62MIL1APEH) was added and incubated at room temperature overnight. The plates were read on an EnVision plate reader (PerkinElmer). Cell viability was measured by adding 20ul Cell Titer Glo to the original plate and running a luminescence read on the EnVision. The quantified IL-1a signal for each siRNA gene-targeted well was divided by the median of the negative control wells and multiplied by 100 to achieve a negative control normalized value for each well/siRNA. This normalized value was then used to generate a robust z-score by first taking the log of each value and then by subtracting the median and dividing by the […].

z-score, inactive:
GGUAGACGGAAUCUAUUUATT against Kcnj15 -1.31
GGGCUAAGUACCAAACUCATT against Ly6e -1.71
CCUAGUAGCCGAGAAACAUTT against Olfr1137 -0.705
GGUUACCACACUAUGUUACTT against Tbc1d2b 0.454
GGAACAGGCCGAGUUAGUATT against Olfr414 1.45
GGGUUGAUCCCUUUGAUUCTT against Pld4 -0.268
CCAUGUGCGACCUGAUAAUTT against Cmtm7 0.155
GGAAUGUGAGCUUAUCAUATT against Tlr1 -0.965
GGAGCUGAAGAUCAAGGAGTT against Pkn3 -0.849
GGUGGCCAAACAGGAAAAGTT against Fau 0.91
CGAGAAGUGCUGACUCAAUTT against Map2k3os 0.563
GCUCUGUGAGCGAAAGUUCTT against Synpo2 1.72
CCUGCUUAUUUAUGUACGATT against Tob2 1.27
GCCAAGCUUAAGAACUUAATT against Oas3 1.51
GCUGAAUACAGUUGGUGCUTT against Nelfa -0.259
GCCAAAUUGUCCCGGGCAUTT against Usp39 0.457
CGUUCUUGAGAGUCGAUCATT against Smoc2 -0.19
GGAUCUCGAGCUGACAGAATT against Arhgap33os 1.31
GGACUACUCCAGAAAGCUUTT against Wdfy3 -0.0605
GGAAAAACUGGUCUAUCAATT against Polr3f 1.47
GGCGGUUUCACCUAUACAATT against Rspo4 0.821
GGCGAUUUCAACUGAAAAUTT against Jakmip1 0.548
GGUACUUCCUACCUAACAGTT against Nipa1 -0.235
GCUCCAGGCAUUGAGAAUGTT against Hcfc1r1 1.98
GGUAACAUACUAAAAGAAGTT against Vmn2r10 -1.21
GCAGGCAUUCUGCUCUAUATT against Oxgr1 1.01
GGAGGUGACCUGUAAUCCCTT against Msmb 0.0151
GUGUCAACCUAAGCUUGGCTT against Tlx3 -1.19
CCAUAUAGCCUCAAAAUCGTT against Acat2 -0.395
CGUUGUUUAUUCCAAAGAGTT against Runx1 0.44
CCACCGGAAUGACAUAAUGTT against Klk11 -0.578
CCUUCGUAGUCUUGAUGUGTT against Olfr1179 -0.104
GGGACUUUCGUAAUAAACCTT against Lman1 -1.26
GGCUUUCUUUUUGAAAGAATT against Arhgap10 0.78
GGUCAUCUCCAAACCCUCCTT against Rbpj 1.51
GGCCAACUGGAGAUAGAUATT against Tamm41 1.19
GGACAAAGAGGCAAUGGGATT against Dnajb9 1.08
GCAAAACCAAGUGAAUGUGTT against Plac1 -0.774
GGCCUUUACGUCUUCCUAGTT against Zdhhc12 -1.19
CCAGAUACCCAUAAUAUCUTT against Mbnl1 -0.604
GGGUCACUUGGAUUGUGGATT against Tmx2 -0.0195
GGUCCUCUGGUUCAACAUUTT against Olfr638 -0.405
GAUGAUCUUUUGGAUGAACTT against Spem2 -0.51
GGGCCUGCUCUCUUUUCUGTT against Mfsd14b 1.18
GGAGAAGUACAACGCAGCGTT against Wnt7b -0.273
GCCUGGAGAAGUGAACUCUTT against Tll1 -1.65
CGGCUAGAUGAUCCUACCUTT against Tsga13 -0.542
AUUGCAUUGUAUUCACUUGTT against Psg22 0.777
GGACUCAGAAGUGAACAUATT against Spata7 -0.916
GGAUGUUCUCAAACUACAATT against Kdm1b 0.702
GGACUUCCAGAUCCAACCUTT against Robo4 -0.867
CGAGAUCAUCUCAAAUAUCTT against Man2a1 -0.0408
GCAGCUUAGUGAUUUGAAATT against Tex21 -1.24
CGAUGGUGAUUAUCUAAAATT against Tm4sf4 -0.0694
GGCCUUCGAAAUAAUUCUGTT against Ppp1r14d -0.605
GGACAACAGUGGAAGGCUCTT against Serpinb1a 0.841
GGACUCACAGAAAUUUCCATT against Slc36a1 -1.53

z-score, active:
GGCUGUAUGUAUAUAGUCCTT against Snrpb -2.41
CGGAACCAUAGGGAAUCAGTT against Cmc2 2.04
GCAGGUUUAACAACUUACUTT against Dmgdh 3.07
GGCUCAAUAAAAUGAAGUGTT against Elovl2 2.03
GGCAUCUUUCACAGUUUUGTT against Hspa12b 2.13
CCCAGAUACCUGGAAAACGTT against Fam189a1 -2.17
GCCUAAACCUGAGUUAUAATT against Lrig1 2.34
GGAAGGUCUUCGAGAUUUUTT against Gpr75 4.56
GGCUUUUAUUUUCUGGGAUTT against Barhl1 2.4
GCCCUAGGAGGAACUGAGUTT against Olfr458 -2.54
GGCCUUCCAUACUACAACUTT against Zfp595 2.2
GCCAAUUUGAAUGGGAUGUTT against Magohb -2.25
